Some test systems named below: NCI-H23 lung; NCI-H226 lung; NCI-H322M lung; HOP-62 NSCLC; NCI-H460 lung; HOP-92 NSCLC; NCI-H522 lung; A549/ATCC NSCLC; 786-0 renal; COLO 205 colon; DU-145 prostate; MALME-3M melanoma; MDA-MB-231 breast; RXF 393 renal; SF-268 CNS; SF-295 CNS; SF-539 CNS; UACC-257 melanoma; M14 melanoma; K-562 leukemia.
Holding throughout (experiment): NCI-60 one-dose screen, 48 h (100 = growth as untreated, 0 = no growth, -100 = all killed)
What all share (details): 10 µM unless noted

Compounds without any hit were thinned out: in the full panel of roughly 83,000, 20% have a hit.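 96-well plates, one dose, 48 hours. Percent growth reported; active if below 10.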 Unmarked numbers belong to inactive results. Calls of active or inactive are those of the source.

Take `CCCCN(CCCC)c1ccc(C(=N)c2ccc(N(CCCC)CCCC)cc2)cc1`: the growth was -77% (active) with NCI-H23 lung; -90.7% (active) with NCI-H226 lung; 11.9% with NCI-H322M lung; -96.8% (active) in the experiment with HOP-62 NSCLC; -85.9% (active) in the experiment on NCI-H460 lung; -83% (active) with HOP-92 NSCLC. Moreover, the growth in the experiment with NCI-H522 lung is -87% (active); in the experiment with A549/ATCC NSCLC it was -86.6% (active); with 786-0 renal it was -91.2% (active); in the experiment on COLO 205 colon, -96.2% (active); in the experiment on DU-145 prostate, -98.6% (active); in the experiment on MALME-3M melanoma it was -64.5% (active). Besides, the growth in the experiment on MDA-MB-231 breast was -90.3% (active); in the experiment on RXF 393 renal it was -94.8% (active); in the experiment with SF-268 CNS, -95.9% (active); in the experiment on SF-295 CNS, -83.5% (active); in the experiment on SF-539 CNS, -91.3% (active); with UACC-257 melanoma it was -81.1% (active). In addition, in the experiment on M14 melanoma, the growth was -90.3% (active).
On to `Fc1ccc(CNCCNc2ncnc3c2cnn3-c2ccccc2)cc1`, for which the growth with NCI-H23 lung was 103%; in the experiment with NCI-H226 lung, 102%; in the experiment with NCI-H322M lung, 100%; in the experiment with HOP-62 NSCLC, 90.4%; in the experiment on NCI-H460 lung, 104%; in the experiment with HOP-92 NSCLC it was 61.8%. The growth was 99.9% with NCI-H522 lung; 91.7% with A549/ATCC NSCLC; 83.5% with 786-0 renal; 89.6% with COLO 205 colon; 114% with DU-145 prostate; 83.3% in the experiment with K-562 leukemia. Further, the growth is 92.4% in the experiment on MALME-3M melanoma; 79% in the experiment on MDA-MB-231 breast; 74.6% in the experiment on RXF 393 renal; 92.3% in the experiment on SF-268 CNS; 100% in the experiment with SF-539 CNS; 85.6% in the experiment on UACC-257 melanoma. Besides, the growth in the experiment with M14 melanoma was 103%.
`COc1cc(-c2ncn(/C=C\C(=O)OC(C)C)n2)cc(C(F)(F)F)c1`: the growth in the experiment with NCI-H23 lung was 17.5%; in the experiment on NCI-H226 lung it was -47% (active); in the experiment with NCI-H322M lung, 0.838% (active); in the experiment on HOP-62 NSCLC, -18.5% (active); with NCI-H460 lung it was -31.7% (active); in the experiment with HOP-92 NSCLC it was 7.61% (active). The growth in the experiment on NCI-H522 lung is -70.9% (active); in the experiment with A549/ATCC NSCLC it was 12.9%; in the experiment with 786-0 renal it was 9.65% (active); in the experiment on COLO 205 colon it was -62.2% (active); in the experiment on DU-145 prostate it was 15.7%; in the experiment with K-562 leukemia, 3.62% (active). The growth in the experiment on MALME-3M melanoma is -1.62% (active); in the experiment on RXF 393 renal it was -41.1% (active); in the experiment with SF-268 CNS, -1.06% (active); in the experiment with SF-295 CNS it was 61.3%; in the experiment with SF-539 CNS, -36.8% (active); in the experiment with UACC-257 melanoma it was 60.3%.
Turning to `Nc1cc2c(cc1C(=O)c1cccc(F)c1)OCCO2`, the growth in the experiment on NCI-H23 lung is 95.4%; in the experiment with NCI-H226 lung it was 91.4%; in the experiment on NCI-H322M lung it was 98.5%; in the experiment on HOP-62 NSCLC, 95%; in the experiment with NCI-H460 lung it was 104%; with HOP-92 NSCLC it was 72.9%. The growth is 87.3% in the experiment with NCI-H522 lung; 91.6% with A549/ATCC NSCLC; 94% in the experiment with 786-0 renal; 111% with COLO 205 colon; 109% in the experiment on DU-145 prostate; 109% in the experiment on MALME-3M melanoma. Moreover, the growth in the experiment on MDA-MB-231 breast was 102%; in the experiment on RXF 393 renal, 104%; with SF-268 CNS, 98.4%; with SF-295 CNS, 94.5%; in the experiment on SF-539 CNS, 103%; in the experiment on UACC-257 melanoma it was 93.4%. Moreover, the growth with M14 melanoma is 107%.
Regarding `O=S1(=O)CCC(N(/N=C/c2ccco2)c2ccccc2)C1` (centres undefined), the growth in the experiment with NCI-H23 lung was 102%; in the experiment on NCI-H226 lung, 104%; in the experiment on NCI-H322M lung it was 102%; in the experiment with HOP-62 NSCLC it was 104%; in the experiment on NCI-H460 lung, 107%; in the experiment on HOP-92 NSCLC it was 96.5%. The growth in the experiment on NCI-H522 lung is 95.5%; in the experiment with A549/ATCC NSCLC it was 97.9%; with 786-0 renal it was 103%; with COLO 205 colon it was 117%; in the experiment on DU-145 prostate, 111%; with K-562 leukemia, 123%. The growth was 112% in the experiment with MDA-MB-231 breast; 109% in the experiment on RXF 393 renal; 102% in the experiment on SF-268 CNS; 98.1% with SF-539 CNS; 95.1% in the experiment with UACC-257 melanoma; 100% with M14 melanoma.
Regarding `O=[N+]([O-])c1ccc(/C=C/C2(CCl)OCCO2)cc1`, the growth in the experiment with NCI-H23 lung is 90.9%; in the experiment on NCI-H226 lung it was 101%; in the experiment on NCI-H322M lung, 152%; with HOP-62 NSCLC, 116%; in the experiment on NCI-H460 lung it was 117%; in the experiment with HOP-92 NSCLC, 84.2%. The growth with NCI-H522 lung is -15.3% (active); in the experiment with A549/ATCC NSCLC, 105%; with 786-0 renal, 85.6%; with COLO 205 colon, 107%; in the experiment on DU-145 prostate it was 114%; in the experiment with K-562 leukemia, 65.7%. Besides, the growth is 114% in the experiment on MDA-MB-231 breast; 104% with RXF 393 renal; 115% in the experiment on SF-268 CNS; 104% with SF-539 CNS; 93.6% in the experiment on UACC-257 melanoma; 95.2% in the experiment on M14 melanoma.
In the case of `Cc1[nH]c2ccc(F)cc2c1CCNC(=O)C1CCN(C(=O)c2ccccc2)CC1`, the growth was 99.3% [25 µM] in the experiment on NCI-H23 lung; 83.7% [25 µM] with NCI-H226 lung; 86.3% [25 µM] with NCI-H322M lung; 84.6% [25 µM] in the experiment with HOP-62 NSCLC; 101% [25 µM] with NCI-H460 lung; 4.45% [25 µM] (active) in the experiment with HOP-92 NSCLC. The growth in the experiment with NCI-H522 lung is 89.3% [25 µM]; in the experiment with A549/ATCC NSCLC, 96.6% [25 µM]; with 786-0 renal, 88.9% [25 µM]; in the experiment with COLO 205 colon, 90.9% [25 µM]; in the experiment on DU-145 prostate, 82.9% [25 µM]; in the experiment on K-562 leukemia, 90.4% [25 µM]. Also, the growth with MALME-3M melanoma was 75.6% [25 µM]; in the experiment on MDA-MB-231 breast, 79.4% [25 µM]; in the experiment on SF-268 CNS it was 79.5% [25 µM]; in the experiment with SF-295 CNS, 96.1% [25 µM]; in the experiment with SF-539 CNS, 86.4% [25 µM]; with UACC-257 melanoma, 98.3% [25 µM]. For the same compound, the growth in the experiment with M14 melanoma was 98.3% [25 µM].
Regarding `Cc1[nH]c2ccc(F)cc2c1CCNC(=O)C1CCN(C(=O)c2ccccc2)C1` (centres undefined), the growth in the experiment on NCI-H23 lung was 88.6% [25 µM]; in the experiment with NCI-H226 lung, 90.2% [25 µM]; in the experiment on NCI-H322M lung, 61.8% [25 µM]; in the experiment on HOP-62 NSCLC, 93.3% [25 µM]; in the experiment on NCI-H460 lung, 101% [25 µM]; in the experiment with HOP-92 NSCLC it was -0.166% [25 µM] (active). The growth was 95.1% [25 µM] in the experiment on NCI-H522 lung; 97.8% [25 µM] in the experiment on A549/ATCC NSCLC; 89.9% [25 µM] with 786-0 renal; 101% [25 µM] with COLO 205 colon; 87.6% [25 µM] in the experiment on DU-145 prostate; 91.9% [25 µM] in the experiment on K-562 leukemia. The growth is 73.3% [25 µM] in the experiment with MALME-3M melanoma; 82% [25 µM] in the experiment with MDA-MB-231 breast; 85.1% [25 µM] with SF-268 CNS; 96.4% [25 µM] in the experiment with SF-295 CNS; 83% [25 µM] in the experiment on SF-539 CNS; 99.6% [25 µM] in the experiment with UACC-257 melanoma. Further, the growth in the experiment with M14 melanoma is 98.8% [25 µM].

Source of the values: PubChem BioAssay (NCI).
